Assay outcomes: PubChem BioAssay, National Center for Advancing Translational Sciences (NCATS)
Rows were chosen to be rich in hits. Some 9.4% of all compounds tested hit in one or more screens of this group.
ELG1 genotox = inducers of genotoxicity in HEK293T ELG1-luciferase cells; Potency, µM (titrated, usually from 46 µM), for inactives: at the highest dose activity change, positive = activation, most hits filed as activators; HEK293T ELG1-luciferase reporter, luminescence, 16 h; 330,000 tested, 1.3% active; note: % of control where 0% means no effect; nearly all actives have a fitted effect of over 60% in size
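HEK293T cells expressing luciferase-tagged ELG1 were exposed to compound or DMSO vehicle for 16 hr at 37 °C and 5% CO2. Luciferase activity was then measured with ONE-Glo after 30 min at room temperature.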
NPC1 promoter act = activates the NPC1 promoter. Potency, µM (top dose mostly 9.22 µM), without a hit: top-dose activation, usual class: activators. 320,000 tested, 2.4% active. Huh7 NPC1 promoter luciferase reporter, 24 h; note: % of control where 0% means no effect; nearly all actives have a fitted effect of over 60% in size
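Readout is luciferase luminescence, reflecting NPC1 promoter activation in stably transfected Huh7 cells after 24 h compound exposure at 37 °C in reduced-serum medium with 10% FBS.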
ELG1 repair inh = inhibitors of ELG1-dependent DNA repair in HEK293T cells; 330,000 tested, 2.3% active; Potency, µM (highest dose often 46.1 µM), for the others: at the top dose activity change, negative = inhibition, actives largely listed as inhibitors; HEK293T ELG1-luciferase reporter, luminescence, 16 h; DNA damage induced by 5-fluorouridine; AID 504467; note: % is set by controls: 0 for no effect and ±100 for the full control effect; nearly all actives have a fitted effect of over 55% in size
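In this reporter screen, reduction of luminescence relative to DMSO vehicle indicated activity. Compounds and 5-fluorouridine were added together to 2,000 cells per well, incubated for 16 hr at 37 °C, then developed with ONE-Glo.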
Rab9 prom act = activators of Rab9 promoter | Huh7 Rab9 promoter-luciferase reporter, luminescence, 24 h | 320,000 tested, 2.8% active | AID 485297 | Potency, µM (doses to about 9.22 µM), for the others: at the top dose activation, negative = inhibition, actives largely listed as activators; note: % of control where 0% means no effect; nearly all actives have a fitted effect of over 60% in size
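Huh7 cells stably carrying a Rab9 promoter-luciferase reporter, 1500 cells per well in OP-MEM I with 10% FBS, treated with compound 24 hours at 37C. Luciferase activity read by luminescence after 10 minutes with Amplite reagent.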
FLuc modulator = counter-screen for miR-21 project: firefly luciferase inhibitors or activators; purified FLuc, Km substrates, luminescence inhibition; Potency, µM (top dose mostly 57.5 µM), without a hit: at the top dose activity change, negative = inhibition, usual class: inhibitors; 360,000 tested, 6.9% active; P08659;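 note: plate controls were vehicle for no effect and reference inhibitor for full effect; nearly all actives have a fitted effect of over 55% in size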
Target sequence (P08659 whole entry, looked up): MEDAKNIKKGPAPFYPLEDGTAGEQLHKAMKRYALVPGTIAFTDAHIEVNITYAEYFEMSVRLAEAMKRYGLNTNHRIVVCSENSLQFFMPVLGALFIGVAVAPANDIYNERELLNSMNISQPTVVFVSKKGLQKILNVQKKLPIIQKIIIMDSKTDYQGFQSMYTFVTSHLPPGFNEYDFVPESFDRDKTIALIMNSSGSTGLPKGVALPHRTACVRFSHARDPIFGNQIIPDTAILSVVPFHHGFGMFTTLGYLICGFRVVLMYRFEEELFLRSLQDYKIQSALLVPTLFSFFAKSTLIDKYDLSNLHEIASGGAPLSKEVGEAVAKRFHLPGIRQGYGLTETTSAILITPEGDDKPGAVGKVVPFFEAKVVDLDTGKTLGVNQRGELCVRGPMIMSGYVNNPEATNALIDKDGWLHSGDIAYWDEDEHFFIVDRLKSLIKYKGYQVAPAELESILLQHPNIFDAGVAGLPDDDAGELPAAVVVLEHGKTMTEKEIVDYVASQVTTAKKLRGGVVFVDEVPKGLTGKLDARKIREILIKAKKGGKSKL
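Purified P. pyralis luciferase, 10 nM final, with Km-level 10 uM D-luciferin and 10 uM ATP in 50 mM Tris acetate pH 7.5, 10 mM Mg acetate, 0.01% Tween-20, 0.05% BSA; 6-point qHTS titration about 60 µM downward; luminescence read.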
SMN2 splice up = increases expression of the SMN2 splice variant; HEK293 SMN2-luciferase splicing reporter, luminescence, 30-36 h; Potency, µM (doses to about 46.1 µM), without a hit: top-dose activity change, positive = activation, most hits filed as activators; 210,000 tested, 2.8% active; note: % of control where 0% means no effect; nearly all actives have a fitted effect of over 55% in size
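qHTS luciferase splicing reporter: luminescence rises when SMN2 exon 7 is included in transfected HEK293 cells. Compound exposure lasted 30-36 h at 37C, with 4.5 mM final sodium butyrate as control, followed by a ONE-Glo read.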
* marks the source's active call; other numbers are inactive results; ? = inconclusive; nt = no result given; [ ] = another dose, or the depositor's remark. Calls come from the whole dose curve; as a rule, active = well fitted curve in the direction sought with a large enough effect; inconclusive = small, poorly fitted or top-dose-only effect, or another doubt; inactive = no such curve, though single readings can be large; an effect the other way counts as inactive or inconclusive. Potency is the fitted concentration of half-maximal effect.

SMILES | ELG1 genotox | NPC1 promoter act | ELG1 repair inh | Rab9 prom act | FLuc modulator | SMN2 splice up
O=C(Nc1ccccc1C(F)(F)F)c1cc2ccccn2n1 | nt | nt | nt | nt | 1.9µM* | nt
Cc1ccc(NC(=O)c2ccco2)c(OCc2cc(=O)n3cc(C)sc3n2)c1 | nt | nt | nt | nt | 2% | nt
N#CCc1c(C#N)c(N)nc(N2CCN(Cc3ccc4c(c3)OCO4)CC2)c1C#N | -5% | 4% | 18µM* | -3% | 0% | -17%
O=C(NC(=S)Nc1ccc(Br)cn1)c1cccs1 | ? | ? | ? | ? | 3.8µM* | 13µM*
O=C1C2C3C=CC(CC3)C2C(=O)N1/N=C/c1c[nH]c2ccccc12 (stereo not drawn) | 25% | ? | ? | ? | 9.5µM* | 92%
CCOC(=O)c1csc(NC(=O)c2ccc(OC)c(OC)c2)n1 | 5% | -3% | 2% | 0% | -1% | 7%
Cc1ccccc1OCC(=O)Nc1ccccc1OCc1cc(=O)n2ccccc2n1 | nt | nt | nt | nt | 11µM* | nt
Cc1ccc(N(C)C(=O)Cn2cnc3onc(-c4ccc(F)cc4)c3c2=O)cc1C | nt | nt | nt | nt | -9% | nt
COc1ccc(OCc2cc(C(=O)NC3CCOC(C)(C)C3)no2)c2ccccc12 (stereo not drawn) | ? | 2.8µM* | ? | 3.5µM* | 8.5µM* | nt
CCCCCc1ccc(-c2ccc(=O)[nH]n2)cc1 | 19% | 9% | ? | 3% | 19µM* | -9%
Cc1sc[n+](CC(=O)c2ccc(Br)cc2)c1C | -3%[9.26 µM] | -7% | -4% | -1% | 2% | nt
Cn1c(N2CCC(C(N)=O)CC2)nc2c1c(=O)n(Cc1ccc(Cl)cc1)c(=O)n2C | 1% | -2% | -16% | -3% | 4% | 11%
Cc1onc(NC(=O)NC(=O)c2ccccc2F)c1Br | ? | 18% | ? | 18% | ? | nt
Cc1cccc(C(=O)CC(=O)c2cc(Cl)ccc2O)c1 | -7% | -2% | 5% | -2% | -12% | -98%
COC(=O)[C@@H]1CC[C@H](C)[C@@H](c2ccc(C)cc2)N1C(=O)c1ccc(/C=N/OC[C@@H](O)COCc2ccco2)cc1 | -7% | 2% | ? | -5% | 2% | -26%
CC(C)(N=NC(C)(C)C1=NCCN1)C1=NCCN1 | nt | nt | nt | nt | nt | -8%[9.22 µM]
COc1ccc(Br)cc1CNC(=O)C1CCN(c2nnc(-n3cccc3CNc3ccc(C)cc3)s2)CC1 | nt | nt | nt | nt | -9% | -15%
CN(C(=O)c1cccc(COc2ccc(Cl)cc2Cl)c1)c1ccccc1 | 2.1µM* | 0.63µM* | ? | 1µM* | 12µM* | 3.2µM*
O=C(Nc1ccccc1C(=O)OCc1cc(=O)n2c3c(sc2n1)CCCC3)c1cccc(Cl)c1 | nt | nt | nt | nt | -2% | nt
CCOc1ncccc1C(=O)Nc1ccc2c(C)cc(=O)oc2c1 | 2% | 3.5µM* | 1% | ? | 0% | -11%
CC(C)(C)S(=O)(=O)c1nc2ccccc2s1 | -3% | -4% | 16% | -1% | -5% | 0%
Cc1cc(C)cc(N(C)S(=O)(=O)c2nnc(NC(=O)COc3ccc(Cl)cc3)s2)c1 | nt | nt | nt | nt | -13% | nt
CC(C)N(CC(=O)O)CC(=O)O | nt | nt | nt | nt | nt | -12%[9.22 µM]
CCc1ccc(/C=C2\Oc3c(ccc(O)c3CN3CCN(C)CC3)C2=O)cc1 | 8% | ? | ? | 0% | 12µM* | nt
Cn1c(-c2ccc3ccccc3n2)nc2cnccc21 | ? | 4µM* | ? | 2.2µM* | 8.5µM* | 99%
O=C(O)CC(C(=O)O)N1C(=O)/C(=C/c2ccc(-c3nc4ccccc4s3)o2)SC1=S (stereo not drawn) | 4% | 0% | 24% | -7% | 19µM* | 26%
Cc1ccc(C(=O)N/N=C\c2ccc3c(c2)OCO3)cn1 | 6% | 1% | 20% | 3% | 17µM* | nt
COc1ccc(CNC(=O)c2sc3nc4n(c(=O)c3c2C)CCCCC4)cc1 | nt | nt | nt | nt | 19µM* | nt
CN1N=C2c3ccccc3CCC2C1c1ccc(C(F)(F)F)cc1 (stereo not drawn) | 0% | 26% | 7% | 24% | ? | nt
